Screening results from PubChem.
HT1080-NT tox = qHTS for induction of synthetic lethality in tumor cells producing 2HG: qHTS for the HT-1080-NT fibrosarcoma cell line; 1.6% of 360,000 active; AID 686970, 2013; HT-1080-NT fibrosarcoma viability, CellTiter-Glo ATP luminescence, 48 h; Potency, µM (series often up to 46.1 µM), for the others: at the top dose activity, negative = less viability, actives largely listed as cytotoxic;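 note: NT is the 2HG producing partner of a matched IDH1 knockdown line; 0% = DMSO-treated cells and -100% = media-only wells without cells; nearly all actives have a fitted effect of over 55% in size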
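Toxicity toward the 2HG-producing NT line was scored as %Activity, normalised to DMSO and no-cell wells, from CellTiter-Glo luminescence after 48 hours' treatment.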
KB-3-1 tox = qHTS assay for MDR1-selective chemotherapeutics: Primary screen using the parental adenocarcinoma cell KB-3-1. KB-3-1 viability, CellTiter-Glo ATP luminescence, 72 h. Potency, µM (doses to about 46.1 µM), most hits filed as cytotoxic. 1.4% of 400,000 active. AID 1347075, 2019; note: nearly all actives have a fitted effect of over 60% in size
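Parental KB-3-1 adenocarcinoma cells in phenol-red-free DMEM with 10% FBS were pin-treated with compounds at several concentrations, incubated 72 h at 37 °C, and viability read by CellTiter-Glo luminescence; concentration-effect curves were fitted after normalization.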
HT1080 IDH1KD tx = qHTS for induction of synthetic lethality in tumor cells producing 2HG: qHTS for the HT-1080-IDH1KD cell line; HT-1080 IDH1 knockdown viability, ATP luminescence, 48 h; Potency, µM (titrated, usually from 46.1 µM), for the others: at the top dose activity, negative = toxicity, hits mostly cytotoxic; 2% of 360,000 active; AID 686971, 2013;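 note: 0% = DMSO wells and -100% = cell-free medium wells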
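% activity derives from luminescence (CellTiter-Glo), normalised to DMSO and no-cell wells. HT-1080-IDH1KD cells, 750/well, had 48 h compound exposure at 37 °C.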
KB-V1 cytotox = qHTS assay for MDR1-selective chemotherapeutics: Primary screen using the drug-selected MDR subline cells KB-V1 | KB-V1 MDR cells viability, CellTiter-Glo, 72 h | Potency, µM (series often up to 46.1 µM), usual class: cytotoxic | 3.4% of 400,000 active | AID 1347076, 2019; note: nearly all actives have a fitted effect of over 60% in size
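Readout: CellTiter-Glo luminescence, 10 min after addition. Cells: KB-V1 MDR subline, 72 h at 37 degrees C with compound. Analysis: corrected, normalized data fitted to concentration-effect curves.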
TDP1 cell CPT = qHTS for Inhibitors of human tyrosyl-DNA phosphodiesterase 1 (TDP1): qHTS in cells in presence of CPT | chicken DT40 Tdp1-/-;hTDP1 cells + 20 nM CPT, ATP luminescence, 48 h | Potency, µM (doses to about 46.2 µM), without a hit: at the top dose activity change, negative = growth inhibition, usual class: inhibitors | 12% of 420,000 active | AID 686979, 2013; note: nearly all actives have a fitted effect of over 55% in size
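Chicken DT40 Tdp1-/- cells stably complemented with human TDP1 were seeded at 400 cells/well in medium containing 20 nM camptothecin, exposed to pin-transferred compounds, and grown at 37 °C for at least 48 hr. Viability was read as ATP luminescence.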
TDP1 cell noCPT = qHTS for Inhibitors of human tyrosyl-DNA phosphodiesterase 1 (TDP1): qHTS in cells in absence of CPT; DT40 Tdp1-/- hTDP1 cells, no CPT, ATP luminescence, 48 h; Potency, µM (doses to about 46.2 µM), inactives show top-dose activity change, negative = growth inhibition, usual class: inhibitors; 15% of 420,000 active; note: nearly all actives have a fitted effect of over 55% in size
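No-CPT arm: Tdp1-/-;hTDP1 DT40 cells (400/well) plus compounds, incubated ≥48 hr at 37 °C. Readout CellTiter-Glo luminescence.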
Starred values were filed as active, the others as inactive; i = inactive; ? = inconclusive; / = no result shown; [ ] = remark or other dose. Most compounds without a hit are left out; they make up all but 19% or so of the library. Calls come from the whole dose curve; as a rule, active = well fitted curve in the direction sought with a large enough effect; inconclusive = small, poorly fitted or top-dose-only effect, or another doubt; inactive = no such curve, though single readings can be large; an effect the other way counts as inactive or inconclusive. Unless noted, % is set by controls: 0 for no effect and ±100 for the full control effect; potency is the fitted concentration of half-maximal effect.

SMILES	HT1080-NT tox	KB-3-1 tox	HT1080 IDH1KD tx	KB-V1 cytotox	TDP1 cell CPT	TDP1 cell noCPT
Cc1ccc(C(=O)c2cc(C)sc2NC(=O)CN2CCN(C(=O)c3ccco3)CC2)cc1	?	i	?	?	?	18µM*
O=P(Cc1ccccc1)(c1ccccc1)c1ccccc1	10%	i	8%	?	?	?
CC(=O)Nc1ccc(S(=O)(=O)NC2(C(F)(F)F)NC(=O)N(Cc3ccccc3)C2=O)cc1 (stereo not drawn)	11%	i	20%	i	4%	3%
CCc1cc(C(=O)Nc2nc(-c3ccccn3)cs2)sc1C	-1%	i	?	i	4.6µM*	2.9µM*
COc1cccc(-c2nnc(SCC(=O)Nc3cc(C)on3)o2)c1	-7%	i	-20%	i	16µM*	?
CC(C)Cn1c(-c2cccs2)nc2ccccc21	-4%	?	-4%	i	16µM*	?
COc1ccccc1-n1cnc(N)c1C(=O)c1ccccc1	?	i	26µM*	i	9.2µM*	8.2µM*
COc1ccc(N2CCN(C(=O)CCc3c(C)nc4cc(-c5ccc(OC)cc5OC)nn4c3C)CC2)cc1	/	i	/	i	21µM*	16µM*
CC(C)(C)OC(=O)N1CCC(CC2CC(c3ccc(Cl)cc3)=NO2)(C(=O)NCC2CCCCC2)CC1 (stereo not drawn)	?	i	?	i	23µM*	16µM*
COc1cc(OC)cc(C(=O)OCC(=O)Nc2nnc(-c3ccccc3)o2)c1	-7%	i	-20%	?	?	?
Oc1ccc(N2CCN(c3ncnc4sc(-c5ccccc5)cc34)CC2)cc1	13µM*	i	?	?	?	23µM*
CC(=O)Nc1ccc(-c2cn3cc(C)ccc3n2)cc1	1%	i	7%	16µM*	9%	4%
C=CCC[C@H](Cc1ccc(F)cc1)C(=O)OC[C@H](Cc1c[nH]c2ccccc12)NC(=O)[C@H](CC=C)CC(=O)N[C@H](CO)Cc1ccccc1	0%	i	-1%	i	?	?
CN(C)C(=O)CCc1ccc2c3c([nH]c2c1)[C@]1(CCC2CCCC2)[C@@H](C(=O)N2CCOCC2)C[C@H](CC(=O)NCC24CC5CC(CC(C5)C2)C4)C(=O)N1CC3	8%	i	5%	i	?	23µM*
CNC(=S)N/N=C/c1c(C)c(C(=O)c2ccc(F)cc2)n2ccccc12	-11%	i	-10%	i	?	?
CCOC(=O)c1c(NC(=O)CSc2cn(CCNC(=O)c3ccc(OC)cc3)c3ccccc23)sc2c1CCC2	/	i	/	i	?	-29%
CC(C)c1ccccc1-n1c(SCC(=O)N2CCc3ccccc3C2)nc2ccccc2c1=O	-19%	?	?	i	?	23µM*
COc1ccccc1C1(O)CCN(C(=O)c2cccs2)CC1	-2%	i	-4%	21µM*	1%	-5%
COc1ccc(C(=O)NC(C)c2nnc(SCC(=O)NC3CCCC3)n2C)cc1 (stereo not drawn)	12%	i	12%	i	-9%	-8%
COc1ccc(-c2csc3nc(-c4ccc(F)cc4)oc(=O)c23)cc1OC	/	i	/	i	?	8%
Cc1cc(C)cc(-n2c(SCC(=O)N3CCc4ccccc43)nc3c([nH]c4ccccc43)c2=O)c1	/	i	/	i	4%	8%
c1ccc(CN2C3=NCCCN3c3ccccc32)cc1	1%	?	-1%	i	-16%	-32%
CCOC(=O)c1ccccc1NC(=O)c1cn(-c2ccc(C)c(C)c2)c(=O)c2ccccc12	-4%	i	-2%	?	21µM*	?
CCOc1ccc(-c2c(C)nn3c(C)c(C(=O)Nc4cccc(Cl)c4C)cnc23)cc1OCC	/	i	/	i	?	?
CC(=O)c1cccc(OCC(O)CNCCOc2ccc(C)cc2)c1 (stereo not drawn)	-8%	i	-14%	i	-5%	-3%
SMILES	HT1080-NT tox	KB-3-1 tox	HT1080 IDH1KD tx	KB-V1 cytotox	TDP1 cell CPT	TDP1 cell noCPT
N#Cc1ccsc1NC(=O)C1CC(=O)N(Cc2ccccc2)C1 (stereo not drawn)	6%	i	11%	i	-23%	-12%
CN=C(Nc1ccc2c(c1)OCO2)SC1CC(=O)N(c2ccccc2)C1=O (stereo not drawn)	-15%	i	-12%	18µM*	-26%	-7%
CCN(Cc1nc2cc(Cl)ccc2c(=O)[nH]1)C(=O)c1cc(C2CC2)nn1-c1ccccc1	-2%	i	3%	i	5.2µM*	2.9µM*
COc1ccc(C(C)=O)cc1CN1C(=O)C(C)ON=C1c1cccc(C(F)(F)F)c1 (stereo not drawn)	7%	i	3%	?	?	16µM*
COCCCn1cc(CN2CC(N3CCN(C4CCN(C)CC4)CC3)CS2(=O)=O)nn1 (stereo not drawn)	0%	i	3%	i	1%	-14%
Cc1ccc(N2CCN(C(=O)c3cnn(-c4ccc(C)c(C)c4)c3C3CCNCC3)CC2)c(C)c1	/	?	/	i	6.5µM*	6.5µM*
CC(=O)O[C@@H]1CC2CCC1(C)C2(C)C (stereo partly drawn)	/	/	/	/	0%	-4%
COc1ccc(/C=C2\SC(=O)N=C2N)cc1OC	-15%	i	-13%	i	?	-8%
O=C(N/C(=C/c1cccc([N+](=O)[O-])c1)C(=O)N1CCOCC1)c1ccccc1Br	0%	/	-11%	/	-2%	-7%
